“And” between values parts separate entries of the source, which are not always exact repeats. Equal values may be shown once. Inconclusive results are not listed. A structure can be active in one record and inactive in another. The source made the active and inactive calls. How the source made its calls, unless noted: active means hit-call score of the fitted dose curve at least 0.9, where 1 is the maximum; inactive means score below 0.9.

Read-out in test [1]: Interleukin-8 (IL8), CXCL8 (gene 3576)
The test can be described thus: BSK_3C_IL8: BioMAP Diversity Plus: 3C Assay for Interleukin-8 (IL8) Biomarker Activity (AID 2283020). Conditions: primary human endothelial cells (HUVEC); actives raise or lower the signal. The essentials: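 Using DMSO-treated wells as the baseline, bidirectional curve fitting was applied to ELISA-measured IL-8 from human umbilical vein endothelial cultures sampled 24 h after compound addition.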

Read-out in test [2]: Monokine induced gamma interferon (MIG), CXCL9 (gene 4283)
The test can be described thus: BSK_3C_MIG: BioMAP Diversity Plus: 3C Assay for Monokine induced gamma interferon (MIG) Biomarker Activity (AID 2283021).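 On AC50: MIG protein level measured by immunoassay in the treated endothelial cultures.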 Conditions: primary human endothelial cells (HUVEC); actives raise or lower the signal. The essentials: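 ELISA-measured MIG in dosed HUVEC 3C cultures at 24 h, analysed by bidirectional fitting with DMSO defining baseline activity.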

In test [3] the target is human Vitamin D Receptor (VDR), VDR (gene 7421) (UniProt P11473). The test can be described thus: ATG_VDR_TRANS: Attagene TRANS-FACTORIAL HepG2 Assay for human Vitamin D Receptor (VDR) (AID 2283022; active means hit-call score of the fitted dose curve at least 0.9, where 1 is the maximum). Summed up: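 HepG2 cells were transiently transfected with GAL4-UAS reporter units and a chimeric VDR-Gal4 construct, then dosed for 24 hours. Reporter mRNA was quantified by RT-PCR, fluorescent labeling, HpaI digestion and capillary electrophoresis; gain of signal analysed vs DMSO.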

The nature of test [4]: BSK_3C_SRB: Viability Assessment in the BioMAP Diversity Plus: 3C Assay (AID 2283023).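 Further: fitted both ways against DMSO so a hit may be signal rise or drop.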 Conditions: primary human endothelial cells (HUVEC). Summed up:
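Human umbilical vein endothelial cells in the 3C system, treated 24 h. Total protein measured by 0.1% sulforhodamine B staining after 10% TCA fixation, read at 560 nm; bidirectional fit versus DMSO.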

Read-out in test [5]: Matrix Metallopeptidase 1 (MMP1), MMP1 (gene 4312)
The test can be described thus: BSK_BE3C_MMP1: BioMAP Diversity Plus: BE3C Assay for Matrix Metallopeptidase 1 (MMP1) Biomarker Activity (AID 2283024). Conditions: primary human bronchial epithelial cells; actives raise or lower the signal. The essentials:
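In this multiplexed primary-cell system, human bronchial epithelium received chemicals for 24 h before an ELISA for MMP1. Values reflect bidirectional fits normalised to the DMSO baseline.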

Test [6] is described as follows: BSK_3C_Vis: BioMAP Diversity Plus: 3C Assay for Morphology Visualization (AID 2283025).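 Further: fitted both ways so gain or loss versus DMSO counts.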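 On AC50: light microscopy image of cell morphology used as background control.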 The following applies: primary human endothelial cells (HUVEC). The essentials:
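Light-microscopy morphology readout, 24 h exposure, human primary umbilical vein endothelium; analysed relative to DMSO with bidirectional fitting.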

Read-out in test [7]: Pselectin, SELP (gene 6403)
The test can be described thus: BSK_4H_Pselectin: BioMAP Diversity Plus: 4H Assay for Pselectin Biomarker Activity (AID 2283026). Conditions: primary human endothelial cells (HUVEC); actives raise or lower the signal. Summed up:
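Bidirectional fits against DMSO gave the endpoint. Cells: primary human umbilical vein endothelium, chemical-treated for 24 h before ELISA detection of P-selectin.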

A short description of test [8]: BSK_BE3C_SRB: Viability Assessment in the BioMAP Diversity Plus: BE3C Assay (AID 2283028).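 On AC50: fitted both ways so AC50 may mark signal gain or loss versus DMSO.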 Conditions: primary human bronchial epithelial cells. The essentials: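 Human bronchial epithelial primary cells in confluent culture, 24 h after chemical dosing; total protein by 0.1% SRB staining after 10% TCA fixation, read at 560 nm. Bidirectional fitting versus DMSO baseline.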

Read-out in test [9]: Thrombomodulin, THBD (gene 7056)
The test can be described thus: BSK_3C_Thrombomodulin: BioMAP Diversity Plus: 3C Assay for Thrombomodulin Biomarker Activity (AID 2283029). Conditions: primary human endothelial cells (HUVEC); actives raise or lower the signal. The essentials: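 In a multiplexed primary-cell system, human umbilical vein endothelium received chemical and was assayed 24 h later for thrombomodulin by ELISA. Parallel cultures were SRB-stained (0.1% SRB after 10% TCA fixation, read at 560 nm) to flag cytotoxicity.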

Test [10] can be described thus: BSK_4H_SRB: Viability Assessment in the BioMAP Diversity Plus: 4H Assay (AID 2283027).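 Further: cells exposed to compound for 24 h before staining.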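 On AC50: curves fitted both ways versus DMSO so AC50 may be loss or gain.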 The following applies: primary human endothelial cells (HUVEC). Summed up: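 Cytotoxicity readout: sulforhodamine B (0.1%) staining of total protein after 10% TCA fixation, measured at 560 nm in human umbilical vein endothelium at 24 h. DMSO set the baseline; fitting was bidirectional.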

Sequence of human Vitamin D Receptor (VDR), VDR (gene 7421) (P11473 whole entry, looked up, the tested form may be a part): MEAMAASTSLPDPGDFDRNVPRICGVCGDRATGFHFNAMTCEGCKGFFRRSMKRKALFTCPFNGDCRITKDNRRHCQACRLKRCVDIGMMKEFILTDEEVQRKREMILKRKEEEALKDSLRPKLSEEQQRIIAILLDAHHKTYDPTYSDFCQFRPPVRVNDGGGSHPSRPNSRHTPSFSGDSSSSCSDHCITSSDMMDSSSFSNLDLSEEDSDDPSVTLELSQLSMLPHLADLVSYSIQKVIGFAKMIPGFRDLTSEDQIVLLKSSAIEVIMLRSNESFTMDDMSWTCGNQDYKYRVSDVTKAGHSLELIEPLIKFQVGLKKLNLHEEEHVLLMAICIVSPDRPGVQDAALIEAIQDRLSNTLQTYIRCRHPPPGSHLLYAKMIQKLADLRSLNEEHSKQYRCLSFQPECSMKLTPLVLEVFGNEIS

Turning to `S=C1NCCN1`, the result in [1], in test [2], in test [3], in [4], in test [5] and in test [7] was inactive. Moreover, the outcome in test [8] and in test [9] was inactive. Besides, the half-maximal activity concentration (AC50) in test [6] is 39 µM (active).
As for `Cc1nn(-c2cc(NS(C)(=O)=O)c(Cl)cc2Cl)c(=O)n1C(F)F`, the outcome in test [1], in test [2], in [3], in test [4], in test [5] and in test [6] was inactive. The result in test [7], in test [10], in [8] and in test [9] was inactive.
Turning to `CSC1=N[C@@](C)(c2ccccc2)C(=O)N1Nc1ccccc1`, the figures for the AC50 in test [1], in [4] and in test [10] were 8.64 µM (active), 7.26 µM (active) and 2.88 µM (active), respectively. The result in [2], in [3], in [5], in test [6], in test [7] and in test [8] was inactive. In addition, in [9], the outcome was inactive.
With `COc1ccc(C(=CC(=O)N2CCOCC2)c2ccc(Cl)cc2)cc1OC`, the outcome in test [1], in test [2], in test [3], in [4], in test [5] and in [6] was inactive. The result in test [7] and in [10] was inactive. Besides, the AC50 in [9] is 3.36 µM (active).
In the case of `CN(C)NC(=O)CCC(=O)O`, the outcome in test [1], in [2], in test [3], in test [4], in test [5] and in test [6] was inactive. Moreover, the outcome in test [7] and in test [9] was inactive.
As to `C#CCC1=C(C)C(OC(=O)C2C(C=C(C)C)C2(C)C)CC1=O` (stereo unspecified), the AC50 was 30.7 µM (active) in [1], 28.5 µM (active) in [4], 31.6 µM (active) in test [7] and 18 µM (active) in test [8]. Besides, the outcome in test [2], in test [3], in [5], in test [6] and in [9] was inactive.
For `CC1(C(=O)Nc2ccc(O)c(Cl)c2Cl)CCCCC1`, the result in [1], in [2], in test [3], in test [4], in [5] and in [6] was inactive. Besides, the outcome in [7] and in [9] was inactive.
As for `CC[C@H](C)[C@H]1O[C@]2(C=C[C@@H]1C)C[C@@H]1C[C@@H](C/C=C(\C)[C@@H](O[C@H]3C[C@H](OC)[C@@H](O[C@H]4C[C@H](OC)[C@@H](NC)[C@H](C)O4)[C@H](C)O3)[C@@H](C)/C=C/C=C3\CO[C@@H]4[C@H](O)C(C)=C[C@@H](C(=O)O1)[C@]34O)O2`, the concentration at half-maximal activity (AC50) was 6.22 µM (active) in test [1]; 9.14 µM (active) in [2]; 2.43 µM (active) in test [4]; 11.9 µM (active) in test [5]; 1.61 µM (active) in test [6]; 1.77 µM (active) in [7]. For the same compound, the AC50 in test [10] is 5.17 µM (active); in [8], 2.87 µM (active); in test [9], 1.88 µM (active). Also, in test [3], the call was inactive.
With `CN1COCN(Cc2cnc(Cl)s2)C1=N[N+](=O)[O-]`, the outcome in test [1], in [2], in test [3], in [4], in test [5] and in test [6] was inactive. For the same compound, the outcome in [7], in test [8] and in [9] was inactive.
On to `CCOP(=S)(Oc1cnc(C(C)(C)C)nc1)OC(C)C` (stereo unspecified), for which the half-maximal activity concentration (AC50) was 30.2 µM (active) in [1]; 34.2 µM (active) in [2]; 35.5 µM (active) in test [4]; 39.8 µM (active) in [6]; 32 µM (active) in test [7]. The call in [3], in test [5], in [8] and in test [9] was inactive.
On to `CC(C)=CC1C(C(=O)OCN2C(=O)C3=C(CCCC3)C2=O)C1(C)C` (stereo unspecified), for which the outcome in test [1], in test [2], in [3], in test [6], in [8] and in test [9] was inactive. The results for the AC50 in [4], in test [5] and in test [7] were 27.2 µM (active), 11.3 µM (active) and 20 µM (active), respectively.
Turning to `COP(=O)(OC)C(O)C(Cl)(Cl)Cl` (stereo unspecified), the result in test [1], in test [2], in test [3], in test [4], in [5] and in test [7] was inactive. For the same compound, in test [9], the result was inactive. Further, the AC50 in test [6] is 9.8 µM (active).
As for `CCc1cnc(C2=NC(C)(C(C)C)C(=O)N2)c(C(=O)O)c1` (stereo unspecified), the result in test [1], in test [2], in [3], in test [4], in [5] and in test [6] was inactive. The outcome in test [7], in [10], in test [8] and in test [9] was inactive.
Regarding `CCOC(=O)COc1cc(-c2nn(C)c(OC(F)F)c2Cl)c(F)cc1Cl`, the outcome in [1], in [2], in [3], in [4], in [5] and in test [6] was inactive. The result in test [8] and in test [9] was inactive. Further, in test [7], the AC50 was 6.73 µM (active).
On to `O=[N+]([O-])c1cc(C(F)(F)F)c(Cl)c([N+](=O)[O-])c1Nc1ncc(C(F)(F)F)cc1Cl`, for which the AC50 in test [1] is 3.36 µM (active) and 4.25 µM (active); in [2], 3.73 µM (active) and 5.09 µM (active); in test [4], 1.49 µM (active); in test [5] it was 3.93 µM (active); in test [6] it was 1.5 µM (active) and 2.12 µM (active); in test [7] it was 1.18 µM (active) and 2.13 µM (active). Moreover, the AC50 in [8] was 1.79 µM (active) and 4.1 µM (active); in test [9], 774 nM (active) and 2.49 µM (active). Also, the compound was classed as inactive in test [3] and in [4].
`COP(=O)(NC(C)=O)SC` (stereo unspecified): the outcome in test [1], in [2], in [3], in test [5], in test [6] and in test [7] was inactive. Moreover, the result in [8] and in test [9] was inactive. The AC50 in test [4] is 5.17 µM (active).
Turning to `CCOP(=O)(SC(C)CC)N1CCSC1=O` (stereo unspecified), the result in test [1], in [2], in test [3], in [4], in [5] and in test [6] was inactive. The outcome in [7] and in test [9] was inactive.
As for `CCCCN(CC)c1c([N+](=O)[O-])cc(C(F)(F)F)cc1[N+](=O)[O-]`, the outcome in [1], in test [2], in test [3], in [5], in test [7] and in test [9] was inactive. The concentration at half-maximal activity (AC50) is 16.4 µM (active) in test [4] and 39 µM (active) in test [6].
`C[Si](Cn1cncn1)(c1ccc(F)cc1)c1ccc(F)cc1`: the result in [1], in [2], in test [3], in test [5], in test [7] and in test [10] was inactive. Also, in [9], the result was inactive. The AC50 in [4] is 17.9 µM (active); in test [6], 39 µM (active).

Values taken from PubChem BioAssay (EPA / NIEHS).
